Here are results for seven compounds from PubChem BioAssay (NCI).

Molecules are shown by their SMILES. About 83,000 compounds went through this panel and 20% of them were active in at least one assay; those are over-represented in the sample as a whole.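 Cells were grown in 96-well plates and exposed to the test compound at a single concentration for 48 hours; results are reported as percent growth, with values below 10 considered active.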 A number with no mark means an inactive call. The source made the active and inactive calls.

Holding throughout (test): NCI-60 one-dose screen, 48 h (100 = growth as untreated, 0 = no growth, -100 = all killed)
Holding throughout (details): 10 µM unless noted

Test [1] deals with DU-145 prostate.
The test system of test [2] is K-562 leukemia.
The test system of test [3] is MALME-3M melanoma.
In test [4] the test system is MDA-MB-231 breast.
Test [5] relates to RXF 393 renal.
The test system of test [6] is SF-268 CNS.
Test [7] concerns SF-295 CNS.
Test [8] deals with SF-539 CNS.
The subject of test [9] is UACC-257 melanoma.
The test system of test [10] is M14 melanoma.
For test [11], the system named is HCT-15 colon.
Test [12] has as its system HT29 colon.
Test [13] concerns SNB-75 CNS.
In test [14] the test system is SNB-19 CNS.
For test [15], the system named is U251 CNS.
Test [16] relates to PC-3 prostate.
For test [17], the system named is SK-MEL-5 melanoma.
The test system of test [18] is UACC-62 melanoma.
Test [19] relates to LOX IMVI melanoma.
The test system of test [20] is SK-MEL-28 melanoma.

In the case of `CC(C)(C)c1cc(Cl)c(O)c(CNCCO)c1`, the growth in test [1] was 113%; in [2] it was 102%; in test [3], 112%; in test [4], 115%; in test [5], 98.1%; in test [6], 106%. In addition, the growth in [7] was 97%; in [8] it was 107%; in test [9] it was 110%; in test [10], 104%; in test [11], 99.7%; in test [12], 107%. For the same compound, the growth is 90.1% in test [13]; 113% in test [14]; 112% in [15]; 112% in test [16]; 100% in test [17]; 107% in [18]. In addition, the figures for the growth in [19] and in [20] were 101% and 103%, respectively.

In the case of `O=C(CCCCCNC(=O)c1cc(=O)c(O)co1)Nc1ccccc1`, the growth is 103% in [1]; 95.2% in test [2]; 102% in test [3]; 101% in test [4]; 109% in test [5]; 91.8% in test [6]. Moreover, the growth in test [7] was 97.4%; in [8] it was 101%; in [9], 93.8%; in test [10], 96.3%; in test [11] it was 91.5%; in [12], 106%. For the same compound, the growth in test [13] was 82.7%; in test [14], 101%; in [15] it was 89.9%; in [16], 99.7%; in test [17], 101%; in test [18], 97.9%. In addition, the results for the growth in test [19] and in [20] were 92.7% and 104%, respectively.

For the compound `C[C@@H]1O[C@@H](O[C@@H]2C[C@H](c3ccc4c(c3O)C(=O)C3=C(C4=O)[C@@]4(O)C(=O)C[C@](C)(O)C[C@@]4(O)C=C3)O[C@H](C)[C@H]2O)CC[C@@H]1O[C@H]1C[C@@H](O)[C@H](O)[C@@H](C)O1`, the growth in test [1] was 110%; in [2] it was 94.4%; in [3] it was 65.4%; in [4], 105%; in test [5] it was 113%; in test [6], 87%. For the same compound, the growth in test [7] is 102%; in test [8], 100%; in test [9], 98.4%; in test [10], 110%; in test [11], 94.8%; in [12] it was 108%. The growth in [13] is 90.7%; in test [14] it was 100%; in test [15], 98.7%; in test [16], 96%; in test [17], 101%; in test [18], 97.8%. In addition, the results for the growth in [19] and in test [20] were 94.6% and 116%, respectively.

As to `CSc1nc(C)c([N+](=O)[O-])c(N)n1`, the growth is 109% in [1]; 91% in test [2]; 104% in test [3]; 96.5% in [4]; 114% in [5]; 105% in [6]. For the same compound, the growth in test [7] was 109%; in [8], 104%; in [9], 84.7%; in [10] it was 91.8%; in [11], 107%; in [12], 85.4%. In addition, the growth in test [13] was 98.7%; in [14], 96.9%; in test [15], 87.9%; in test [16] it was 85.3%; in [17], 102%; in test [18] it was 98%. Moreover, the values for the growth in test [19] and in test [20] were 96.7% and 120%, respectively.

As to `N#CC1=C(N)Oc2ccc3ccccc3c2C1c1ccc([N+](=O)[O-])cc1` (stereo not given), the growth in test [1] was 104%; in [2] it was 77.7%; in [3] it was 51.4%; in test [4], 57.8%; in [5], 94.7%; in test [6], 80.5%. Moreover, the growth in test [7] was 84.6%; in test [8] it was 85.7%; in test [9], 89.3%; in test [10], 89.7%; in [11] it was 87.6%; in test [12] it was 105%. Moreover, the growth in test [13] was 61.7%; in [14], 86.8%; in test [15], 94.2%; in test [16] it was 69.8%; in test [17] it was 86.2%; in test [18], 77.3%. Also, the figures for the growth in test [19] and in test [20] were 74.6% and 99.1%, respectively.

As to `Cc1cccc(N2CCC(=O)NC2=S)c1`, the growth is 116% in test [1]; 112% in test [2]; 95.9% in test [3]; 89.9% in test [4]; 115% in [5]; 99.4% in [6]. In addition, the growth was 103% in [7]; 96.7% in [8]; 105% in [9]; 97.3% in [10]; 107% in test [11]; 113% in test [12]. The growth is 92.5% in test [13]; 99.4% in [14]; 104% in [15]; 98.3% in [16]; 101% in [17]; 96.4% in [18]. Further, the growth is 97.2% in [19] and 110% in test [20].

Take `Cc1c2ccncc2c(C)c2c1c1cc(CO)ccc1n2C`: the growth in test [1] was -2.14% (active); in test [2], 6.77% (active); in test [3], -1.68% (active); in test [4] it was -8.51% (active); in test [5], 11.9%; in [6] it was 14.4%. Besides, the growth in test [7] was 3.5% (active); in test [8] it was 17.2%; in test [9], -39.2% (active); in [10], -22.9% (active); in test [11] it was 4.02% (active); in [12], -21.1% (active). Further, the growth in test [13] was 13.3%; in test [14], 1.5% (active); in [15] it was -10.8% (active); in test [16], 4.52% (active); in [17], 6.31% (active); in test [18], -54.2% (active). The growth in test [19] is -21% (active); in test [20] it was 5.47% (active).
